CYP2C19 activ: activators of human cytochrome P450 2C19. P33261. recombinant CYP2C19, luciferin-H EGE luminescence; hits give high values; 0 = fully inhibited enzyme, 1 = untreated enzyme. activation factor at 5 µM. AID 1025. 96,000 tested, under 10 active;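 active = activation factor of at least 2 at 5 µM in the primary screen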
Target sequence (P33261 whole entry, looked up): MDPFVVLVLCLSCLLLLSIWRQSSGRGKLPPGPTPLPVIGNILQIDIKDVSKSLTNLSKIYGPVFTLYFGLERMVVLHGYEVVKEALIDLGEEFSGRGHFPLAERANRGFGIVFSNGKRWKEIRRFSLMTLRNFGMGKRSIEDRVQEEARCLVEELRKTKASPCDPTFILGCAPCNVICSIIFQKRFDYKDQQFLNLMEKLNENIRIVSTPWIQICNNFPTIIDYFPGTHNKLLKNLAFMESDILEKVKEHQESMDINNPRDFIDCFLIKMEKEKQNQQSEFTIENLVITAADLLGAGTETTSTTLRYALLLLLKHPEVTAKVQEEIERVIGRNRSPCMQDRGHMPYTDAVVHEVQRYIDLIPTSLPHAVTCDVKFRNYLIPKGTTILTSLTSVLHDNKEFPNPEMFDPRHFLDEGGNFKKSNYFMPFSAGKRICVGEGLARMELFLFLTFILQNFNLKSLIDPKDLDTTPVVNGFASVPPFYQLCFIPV
CYP2C9 inh: human CYP2C9 inhibition; P11712; CYP2C9 Supersomes, luciferin-H conversion, luminescence; inhibition, % at 5 µM; 96,000 compounds, 20% hits; AID 777;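 active = blocking of liver enzyme CYP2C9 beyond about 50% at 5 µM, limit read from the data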
Cav3 T inh: human Cav3.2 channel inhibition, primary screen; O95180; Cav3.2-expressing cells, Fluo-4 calcium fluorescence FDSS; hits give low values; B-score at 10 µM; 100,000 compounds, 4% hits;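 active = single-dose well whose peak fluorescence ratio is a statistical outlier from its plate by either plate-standardised score or position-corrected B-score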
CYP2C9 act: increases human cytochrome P450 2C9 activity; P11712; recombinant CYP2C9, luciferin-H conversion, luminescence; hits give high values; factor 1 = untreated enzyme, 0 = blocked; activation factor at 5 µM; 96,000 compounds, 1.4% hits; AID 1024;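 active = activation factor of 2 or more for CYP2C9 at a 5 µM dose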
Pyk2 oligo antag: blocks oligomerization of human Pyk2 in cells; AID 1347419; 99,000 compounds, 0.83% hits; Q293 cells, Pyk2 FERM NanoBiT luminescence; hits give low values; z-score (the deposit names both 25 µM and 10 µM);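 active = Z-score of -3 or lower, scaled per plate to the spread of control and sample wells; inactive = z-score above -3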;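 also: negative z-score means lost luminescence so less FERM oligomerization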
CYP2C19 inhib: blocks human cytochrome P450 2C19; 96,000 compounds, 21% hits; CYP2C19 Supersomes, luciferin-H EGE luminescence, 30 min; inhibition, % at 5 µM;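 active = CYP2C19 inhibition above a set limit at 5 µM in the primary screen, cut at about 50% in these data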
Numbers stand for hits. Sampled rows, rich in hits. Any-hit rate of the full collection: about 27%.

How did c1cc(C(c2nnnn2C2CCCC2)N2CCOCC2)ccn1 (centres undefined) do in these assays?
CYP2C19 activ: inactive; CYP2C9 inh: inactive; Cav3 T inh: inactive; CYP2C9 act: inactive; Pyk2 oligo antag: inactive; CYP2C19 inhib: 83

Results for C=COCCNC(=O)C1CC(=O)N(c2ccc(C)cc2)C1 (centres undefined) ?
CYP2C19 activ: inactive; CYP2C9 inh: inactive; Cav3 T inh: inactive; CYP2C9 act: inactive; Pyk2 oligo antag: inactive; CYP2C19 inhib: inactive

How did Cc1cc(N2C(=O)C(=O)/C(=C(/O)c3ccc(F)cc3)C2c2cccc(Br)c2)no1 (centres undefined) do in these assays?
CYP2C19 activ: inactive; CYP2C9 inh: 61; Cav3 T inh: inactive; CYP2C9 act: inactive; Pyk2 oligo antag: inactive; CYP2C19 inhib: inactive

Results for O=S(=O)(NCCCN1CCN(c2ccccc2F)CC1)c1cccc2cccnc12 ?
CYP2C19 activ: inactive; CYP2C9 inh: inactive; Cav3 T inh: inactive; CYP2C9 act: 2.3; CYP2C19 inhib: 55

How did O=c1c2ccccc2c(-c2ccc(Cl)cc2)nn1-c1ccccc1 do in these assays?
CYP2C19 activ: inactive; CYP2C9 inh: inactive; CYP2C9 act: inactive; Pyk2 oligo antag: inactive; CYP2C19 inhib: inactive

How did COc1ccc(Cl)cc1NC(=O)N1CCN(C2CCCCC2)CC1 do in these assays?
CYP2C19 activ: inactive; CYP2C9 inh: inactive; Cav3 T inh: inactive; CYP2C9 act: inactive; Pyk2 oligo antag: inactive; CYP2C19 inhib: 83.0

How did CC(CCc1ccccc1)NC(=O)c1cncc(Br)c1 (centres undefined) do in these assays?
CYP2C19 activ: inactive; CYP2C9 inh: inactive; Cav3 T inh: inactive; CYP2C9 act: inactive; Pyk2 oligo antag: inactive; CYP2C19 inhib: inactive

Results for O=C(CCl)Nc1cccn2ncnc12 ?
CYP2C19 activ: inactive; CYP2C9 inh: inactive; Cav3 T inh: inactive; CYP2C9 act: inactive; Pyk2 oligo antag: inactive; CYP2C19 inhib: inactive

Results for COC(=O)CSc1nnc(CNC(=O)c2ccco2)n1-c1ccc(F)cc1 ?
CYP2C19 activ: inactive; CYP2C9 inh: inactive; Cav3 T inh: inactive; CYP2C9 act: inactive; Pyk2 oligo antag: inactive; CYP2C19 inhib: inactive

What do the screens show for `O=C1c2ccccc2C(=O)N1CCCCCc1nc(-c2ccccc2)no1`?
CYP2C19 activ: inactive; CYP2C9 inh: inactive; Cav3 T inh: inactive; CYP2C9 act: inactive; Pyk2 oligo antag: inactive; CYP2C19 inhib: inactive

Results for O=C(c1cccs1)N(C(=O)c1cccs1)c1ccc(Br)cn1 ?
CYP2C19 activ: inactive; CYP2C9 inh: 99; Cav3 T inh: inactive; CYP2C9 act: inactive; Pyk2 oligo antag: inactive; CYP2C19 inhib: 100

Results for c1ccc(-c2ccc(-c3ccccn3)nn2)nc1 ?
CYP2C19 activ: inactive; CYP2C9 inh: inactive; CYP2C9 act: inactive; CYP2C19 inhib: 56

What do the screens show for `Cc1ccc(S(=O)(=O)N(CC(=O)NCCC2=CCCCC2)Cc2ccccc2)cc1`?
CYP2C19 activ: inactive; CYP2C9 inh: 57; Cav3 T inh: inactive; CYP2C9 act: inactive; Pyk2 oligo antag: inactive; CYP2C19 inhib: inactive

Results for COC(=O)c1cccc(NC(=O)CCSc2ccc(Cl)cc2)c1C ?
CYP2C19 activ: inactive; CYP2C9 inh: inactive; Cav3 T inh: inactive; CYP2C9 act: inactive; Pyk2 oligo antag: inactive; CYP2C19 inhib: inactive

Results for Clc1ccccc1Cn1nnc2c(NCCN3CCOCC3)ncnc21 ?
CYP2C19 activ: inactive; CYP2C9 inh: inactive; Cav3 T inh: inactive; CYP2C9 act: inactive; Pyk2 oligo antag: inactive; CYP2C19 inhib: inactive

What do the screens show for `CCCc1cc(C(=O)Cc2ccc(C(=O)OCC)o2)c(O)cc1O`?
CYP2C19 activ: inactive; CYP2C9 inh: 91; Cav3 T inh: -4.1; CYP2C9 act: inactive; Pyk2 oligo antag: inactive; CYP2C19 inhib: 93

What do the screens show for `Cc1cc2c(s1)CCCCC(=O)N2`?
CYP2C19 activ: inactive; CYP2C9 inh: inactive; Cav3 T inh: inactive; CYP2C9 act: inactive; Pyk2 oligo antag: inactive; CYP2C19 inhib: inactive

Results for O=C(/C=C/c1ccccc1)CC(O)(c1ccccc1)C(F)(F)F (centres undefined) ?
CYP2C19 activ: inactive; CYP2C9 inh: inactive; Cav3 T inh: inactive; CYP2C9 act: inactive; Pyk2 oligo antag: inactive; CYP2C19 inhib: 65

How did Cc1sc2nc(-c3cccnc3)nc(Cl)c2c1-c1ccccc1 do in these assays?
Pyk2 oligo antag: inactive

How did CC(NC(=O)CSc1nnc(COc2ccccc2)o1)c1ccccc1 (centres undefined) do in these assays?
CYP2C19 activ: inactive; CYP2C9 inh: inactive; Cav3 T inh: inactive; CYP2C9 act: inactive; Pyk2 oligo antag: inactive; CYP2C19 inhib: 82

How did CCn1cc(C(C)NC(=O)COc2ccc(Cl)cc2C)c(C)n1 (centres undefined) do in these assays?
CYP2C19 activ: inactive; CYP2C9 inh: 82; Cav3 T inh: inactive; CYP2C9 act: inactive; Pyk2 oligo antag: inactive; CYP2C19 inhib: 62

Results for Cc1ccc(N(CC(=O)Nc2ccc(F)cc2)S(=O)(=O)N2CCCC2)cc1 ?
CYP2C19 activ: inactive; CYP2C9 inh: 62.1; Cav3 T inh: inactive; CYP2C9 act: inactive; Pyk2 oligo antag: inactive; CYP2C19 inhib: inactive

What do the screens show for `O=C(NCc1ccco1)c1ccc(S(=O)(=O)c2cccc(S(=O)(=O)N3CCOCC3)c2)cc1`?
CYP2C19 activ: inactive; CYP2C9 inh: inactive; Cav3 T inh: inactive; CYP2C9 act: inactive; Pyk2 oligo antag: inactive; CYP2C19 inhib: 51

Results for CCSc1nc(-c2ccccc2)c(C#N)c(=O)[nH]1 ?
CYP2C19 activ: inactive; CYP2C9 inh: inactive; Cav3 T inh: inactive; CYP2C9 act: inactive; Pyk2 oligo antag: inactive; CYP2C19 inhib: inactive

What do the screens show for `CCCCNC(=O)C1CC(=O)N(c2ccc(OC)cc2)C1c1ccc(OC)cc1` (centres undefined)?
CYP2C19 activ: inactive; CYP2C9 inh: inactive; Cav3 T inh: inactive; CYP2C9 act: inactive; Pyk2 oligo antag: inactive; CYP2C19 inhib: inactive

How did COC(=O)c1ccc(CSc2nccn2C)cc1 do in these assays?
CYP2C19 activ: inactive; CYP2C9 inh: inactive; Cav3 T inh: inactive; CYP2C9 act: inactive; Pyk2 oligo antag: inactive; CYP2C19 inhib: 65

What do the screens show for `CCOC(=O)c1ccccc1NC(=O)CSc1nnnn1C1CCCCC1`?
CYP2C19 activ: inactive; CYP2C9 inh: 72.3; Cav3 T inh: inactive; CYP2C9 act: inactive; Pyk2 oligo antag: inactive; CYP2C19 inhib: inactive

How did CCOC(=O)c1c(-c2cccc(C)c2)csc1NC(=O)C1CC=CCC1C(=O)O (centres undefined) do in these assays?
CYP2C19 activ: inactive; CYP2C9 inh: inactive; Cav3 T inh: -8.9; CYP2C9 act: inactive; Pyk2 oligo antag: inactive; CYP2C19 inhib: inactive

Results for CC(Cc1ccccc1)C(=O)NCc1ccncc1 (centres undefined) ?
Cav3 T inh: inactive

Results for COc1ccc(CNC(=O)C2CC(c3ccccc3[N+](=O)[O-])=NO2)cc1 (centres undefined) ?
CYP2C19 activ: inactive; CYP2C9 inh: inactive; Cav3 T inh: inactive; CYP2C9 act: inactive; CYP2C19 inhib: 50.3

How did Cc1nn(CC(=O)Nc2ccccc2)c(=O)c2ccccc12 do in these assays?
CYP2C19 activ: inactive; CYP2C9 inh: inactive; Cav3 T inh: inactive; CYP2C9 act: inactive; Pyk2 oligo antag: inactive; CYP2C19 inhib: 73

Results for Cc1cccc(NC(=O)CSc2nnc(CSc3nc(C)cc(C)n3)n2Cc2ccco2)c1 ?
CYP2C19 activ: inactive; CYP2C9 inh: inactive; Cav3 T inh: inactive; CYP2C9 act: inactive; Pyk2 oligo antag: inactive; CYP2C19 inhib: inactive

Assay outcomes: PubChem BioAssay, several laboratories
